Results taken from PubChem BioAssay (NCATS).
Records with an inconclusive call do not appear. The source made the active and inactive calls. The call rests on the fitted dose curve; in most records, active means well fitted curve in the direction sought with a large enough effect; inconclusive means small, poorly fitted or top-dose-only effect, or another doubt; inactive means no such curve, though single readings can be large; an effect the other way counts as inactive or inconclusive.

Columns and labels:
[1] = qHTS of pediatric cancer cell lines to identify multiple opportunities for drug repurposing: Primary screen for U-2 OS cells (AID 1347096); further: nearly all actives have a fitted effect of over 50% in size
Outline: (§1)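 Viability after 48 h compound treatment at 37C, 500-1,000 cells/well, read as ATP luminescence with CellTiter-Glo. Primary screens used 11-point (MIPE, 0.78 nM-46 µM) or 8-point (NPC, 0.59 nM-46 µM) final concentrations; follow-up screens used 11-point dilutions.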

[2] = qHTS of pediatric cancer cell lines to identify multiple opportunities for drug repurposing: Primary screen for Saos-2 cells (AID 1347097); further: nearly all actives have a fitted effect of over 40% in size
Outline: (§2)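 Cells plated at 500-1,000/well in growth medium, compounds added after 5 h. MIPE tested at 11 points (from 0.78 nM), NPC at 8 points (from 0.59 nM). CellTiter-Glo luminescence after 48 h; concentration-response curves from primary screen.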

[3] = qHTS of pediatric cancer cell lines to identify multiple opportunities for drug repurposing: Primary screen for SK-N-SH cells (AID 1347098); further: nearly all actives have a fitted effect of over 65% in size
Outline: (§3)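 Cells (500-1,000/well) rested 5 h, then received compounds for 48 h; metabolically active cells were measured by CellTiter-Glo luminescence. Final concentrations spanned up to 46 µM (MIPE, 11-point) or 0.59 nM-46 µM (NPC, 8-point) in primary screens, 11-point in follow-ups.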

[4] = qHTS of pediatric cancer cell lines to identify multiple opportunities for drug repurposing: Primary screen for NB1643 cells (AID 1347099); further: nearly all actives have a fitted effect of over 50% in size
Outline: as §2

[5] = qHTS of pediatric cancer cell lines to identify multiple opportunities for drug repurposing: Primary screen for LAN-5 cells (AID 1347100)
Outline: as §1

[6] = qHTS of pediatric cancer cell lines to identify multiple opportunities for drug repurposing: Primary screen for Rh18 cells (AID 1347102); further: nearly all actives have a fitted effect of over 65% in size
Outline: as §1

[7] = qHTS of pediatric cancer cell lines to identify multiple opportunities for drug repurposing: Primary screen for OHS-50 cells (AID 1347103); further: nearly all actives have a fitted effect of over 40% in size
Outline: as §3

[8] = qHTS of pediatric cancer cell lines to identify multiple opportunities for drug repurposing: Primary screen for RD cells (AID 1347104); further: nearly all actives have a fitted effect of over 55% in size
Outline: as §2

[9] = qHTS of pediatric cancer cell lines to identify multiple opportunities for drug repurposing: Primary screen for MG 63 (6-TG R) cells (AID 1347105); further: nearly all actives have a fitted effect of over 50% in size
Outline: as §2

[10] = qHTS of pediatric cancer cell lines to identify multiple opportunities for drug repurposing: Primary screen for Rh30 cells (AID 1347107); further: nearly all actives have a fitted effect of over 75% in size
Outline: as §1

[11] = qHTS of pediatric cancer cell lines to identify multiple opportunities for drug repurposing: Primary screen for Rh41 cells (AID 1347108); further: nearly all actives have a fitted effect of over 70% in size
Outline: as §2

[12] = qHTS of pediatric cancer cell lines to identify multiple opportunities for drug repurposing: Confirmatory screen for NB1643 cells (AID 1347109); further: nearly all actives have a fitted effect of over 45% in size
Outline: as §1

[13] = qHTS of pediatric cancer cell lines to identify multiple opportunities for drug repurposing: Confirmatory screen for A673 cells (AID 1347110); further: nearly all actives have a fitted effect of over 65% in size
Outline: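 A673 cells seeded at 500-1,000 cells/well, rested 5 h, then dosed; primary MIPE 11-point (0.78 nM to 46 µM), NPC (0.59 nM to 46 µM); confirmatory 11-point. CellTiter-Glo luminescence after 48 h.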

[14] = qHTS of pediatric cancer cell lines to identify multiple opportunities for drug repurposing: Confirmatory screen for BT-12 cells (AID 1347112); further: nearly all actives have a fitted effect of over 55% in size
Outline: as §1

[15] = qHTS of pediatric cancer cell lines to identify multiple opportunities for drug repurposing: Confirmatory screen for LAN-5 cells (AID 1347113); further: nearly all actives have a fitted effect of over 65% in size
Outline: as §1

[16] = qHTS of pediatric cancer cell lines to identify multiple opportunities for drug repurposing: Confirmatory screen for DAOY cells (AID 1347114); further: nearly all actives have a fitted effect of over 65% in size
Outline: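 Viability measured as metabolically active cells via CellTiter-Glo luminescence following 48 hours of compound exposure, 11-point dilutions in confirmatory testing. 500-1,000 cells/well plated 5 hours before dosing; controls were DMSO and 2.3 µM bortezomib.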

[17] = qHTS of pediatric cancer cell lines to identify multiple opportunities for drug repurposing: Confirmatory screen for NB-EBc1 cells (AID 1347115); further: nearly all actives have a fitted effect of over 45% in size
Outline: as §1

[18] = qHTS of pediatric cancer cell lines to identify multiple opportunities for drug repurposing: Primary screen for BT-12 cells (AID 1347101); further: nearly all actives have a fitted effect of over 25% in size
Outline: as §3

[19] = qHTS of pediatric cancer cell lines to identify multiple opportunities for drug repurposing: Primary screen for control Hh wild type fibroblast cells (AID 1347106); further: nearly all actives have a fitted effect of over 55% in size
Outline: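 Cells (500-1,000/well) in growth media were settled 5 h at 37 degrees C, then given compounds for 48 h. Viability was read as CellTiter-Glo luminescence. Primary runs used MIPE at 11 points (0.78 nM-46 µM) and NPC at 8 points (0.59 nM-46 µM); follow-ups used 11 points.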

[20] = qHTS of pediatric cancer cell lines to identify multiple opportunities for drug repurposing: Confirmatory screen for SK-N-MC cells (AID 1347111);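 further: cells exposed to compound for 48 h before the readout; nearly all actives have a fitted effect of over 70% in size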
Outline: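 SK-N-MC cells at 500-1,000 cells/well in growth media were pre-incubated 5 h, then exposed to compounds at 11-point dilutions for 48 h at 37 degrees C, 5% CO2. Viability was read as CellTiter-Glo luminescence.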

Measured: Potency
Potency means the concentration at half of the fitted maximal effect.

COc1ccc(-c2cc3c(C)nc(N)nc3n(C3CCC(OCCO)CC3)c2=O)cn1 (stereo not given)
active: [1] 0.469 µM | [2] 0.187 µM | [3] 2.41 µM | [4] 0.166 µM | [5] 0.469 µM | [6] 0.0935 µM | [7] 0.0077 µM | [8] 0.187 µM | [9] 0.0187 µM | [10] 4.18 µM | [11] 0.118 µM | [13] 1.17 µM
inactive: [12] | [14] | [15] | [16] | [17]

Clc1ccc2ncc(-c3cccc(NC4CNC4)n3)n2c1
inactive: [1] | [2] | [6] | [9] | [19]
active: [3] 3.41 µM | [5] 16.6 µM | [18] 8.63 µM

Cc1coc2c1C(=O)C(=O)c1c-2ccc2c1CCCC2(C)C
active: [2] 1.66 µM | [18] 21.7 µM | [6] 20.9 µM
inactive: [1] | [3] | [9] | [19] | [10] | [11]

CCN1CCN(Cc2ccc(-c3cc4c(N[C@H](C)c5ccccc5)ncnc4[nH]3)cc2)CC1
active: [1] 18.7 µM | [2] 0.209 µM | [3] 21.5 µM | [5] 0.0148 µM | [18] 0.769 µM | [6] 5.9 µM | [7] 0.153 µM | [8] 0.0074 µM | [12] 13.5 µM | [13] 0.479 µM | [20] 0.851 µM | [14] 26.9 µM | [15] 9.55 µM | [16] 8.51 µM | [17] 38 µM
inactive: [19]

O=C(O)CCCc1c[nH]c2ccccc12
inactive: [1] | [2] | [3] | [6] | [7] | [9] | [10] | [11]

CCCCCN(CCC12CC3CC(CC(C3)C1)C2)C(=O)NCCCc1ccncc1
inactive: [1] | [3] | [19] | [10]
active: [2] 18.7 µM | [5] 16.6 µM | [7] 19.3 µM

COc1cc2ncn(-c3cc(OCc4ccccc4C(F)(F)F)c(C(N)=O)s3)c2cc1OC
active: [1] 23.5 µM | [2] 10.5 µM | [3] 24.1 µM | [18] 21.7 µM | [7] 1.22 µM | [8] 1.66 µM | [9] 7.43 µM | [19] 18.7 µM

Nc1ccc(S(=O)(=O)Nc2ncccn2)cc1
not listed: [3] | [12] | [13] | [14] | [15] | [16] | [17] | [20]
inactive: all other assays above
